# Reference: the supplement of paper PMC8728848
# The entries come from a sample that favours the strongest signals as a whole.
# B1: diCBM40 CPF071 (Clostridium perfringens) (protein)
# chain: MAHHHHHHVGTGSNDDDDKSPDPMLSSLGEYKDINLESSNASNITYDLEKYKNLDEGTIVVRFNSKDSKIQSLLGISNSKTKNGYFNFYVTNSRVGFELRNQKNEGNTQNGTENLVHMYKDVALNDGDNTVALKIEKNKGYKLFLNGKMIKEVKDTNTKFLNNIENLDSAFIGKTNRYGQSNEYNFKGNIGFMNIYNEPLGDDYLLSKTGETKALNGSELGSGSGLSSLGEYKDINLESSNASNITYDLEKYKNLDEGTIVVRFNSKDSKIQSLLGISNSKTKNGYFNFYVTNSRVGFELRNQKNEGNTQNGTENLVHMYKDVALNDGDNTVALKIEKNKGYKLFLNGKMIKEVKDTNTKFLNNIENLDSAFIGKTNRYGQSNEYNFKGNIGFMNIYNEPLGDDYLLSKTGETK
# How the values were obtained:
# Test in all cases: glycan array binding signal (z-score within array); higher = stronger binding
# Details in all cases: glycan notation: IUPAC condensed, linker removed
# [1] = biological target: Fuc(a1-2)Gal(b1-3)GlcNAc(b1-3)[Gal(b1-4)GlcNAc(b1-6)]Gal(b1-4)Glc
# Method in brief: (§1)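 Negative Z-scores can be read as non-binding. The Z-score is calculated within each array and then averaged across arrays of one protein sequence at different concentrations or buffers and across linkers. Arrays, 3228 in all, were curated from the Consortium for Functional Glycomics database and kept only where the protein sequence was available.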
# [2] = biological target: Fuc(a1-2)Gal(b1-4)GlcNAc
# Method in brief: as §1
# [3] = biological target: Fuc(a1-2)Gal(b1-4)GlcNAc(b1-3)[Fuc(a1-3)[Gal(b1-4)]GlcNAc(b1-6)]Gal(b1-4)Glc
# Method in brief: as §1
# [4] = biological target: Fuc(a1-2)Gal(b1-4)GlcNAc(b1-6)GalNAc
# Method in brief: as §1
# [5] = biological target: Fuc(a1-2)Gal6S(b1-3)GlcNAc
# Method in brief: as §1
# [6] = biological target: Fuc(a1-2)[Gal(a1-3)]Gal(b1-3)GlcNAc(b1-2)Man(a1-3)[Fuc(a1-2)[Gal(a1-3)]Gal(b1-3)GlcNAc(b1-2)Man(a1-6)]Man(b1-4)GlcNAc(b1-4)GlcNAc
# Method in brief: as §1
# [7] = biological target: Fuc(a1-2)[Gal(a1-3)]Gal(b1-3)GlcNAc(b1-6)GalNAc
# Method in brief: as §1
# [8] = biological target: Fuc(a1-2)[Gal(a1-4)]Gal(b1-4)GlcNAc
# Method in brief: as §1
# [9] = biological target: Fuc(a1-2)[GalNAc(a1-3)]Gal(b1-3)GlcNAc(b1-6)GalNAc
# Method in brief: as §1
# [10] = biological target: Fuc(a1-2)[GalNAc(a1-3)]Gal(b1-4)GlcNAc(b1-2)Man(a1-3)[Fuc(a1-2)[GalNAc(a1-3)]Gal(b1-4)GlcNAc(b1-2)Man(a1-6)]Man(b1-4)GlcNAc(b1-4)[Fuc(a1-6)]GlcNAc
# Method in brief: as §1
# [11] = biological target: Fuc(a1-2)[GalNAc(a1-3)]Gal(b1-4)GlcNAc(b1-6)GalNAc
# Method in brief: as §1
# [12] = biological target: Fuc(a1-2)[GalNAc(a1-4)]Gal(b1-4)GlcNAc
# Method in brief: as §1
# [13] = biological target: Fuc(a1-3)[Gal(b1-4)]GlcNAc(b1-2)Man(a1-3)[Fuc(a1-3)[Gal(b1-4)]GlcNAc(b1-2)Man(a1-6)]Man(b1-4)GlcNAc(b1-4)[Fuc(a1-6)]GlcNAc
# Method in brief: as §1
# [14] = biological target: Fuc(a1-3)[Gal(b1-4)]GlcNAc(b1-3)Gal(b1-4)[Fuc(a1-3)]GlcNAc(b1-3)Gal(b1-4)[Fuc(a1-3)]GlcNAc
# Method in brief: as §1
# [15] = biological target: Fuc(a1-3)[Gal3S(b1-4)]GlcNAc6S
# Method in brief: as §1
# [16] = biological target: Gal(b1-3)[Fuc(a1-4)]GlcNAc(b1-3)Gal(b1-3)[Fuc(a1-4)]GlcNAc
# Method in brief: as §1
# [17] = biological target: Gal(b1-3)[Fuc(a1-4)]GlcNAc(b1-6)GalNAc
# Method in brief: as §1
# [18] = biological target: Gal(b1-4)Glc
# Method in brief: as §1
# [19] = biological target: Gal(b1-4)GlcNAc(b1-2)Man(a1-3)[Man(a1-6)]Man(b1-4)GlcNAc(b1-4)GlcNAc
# Method in brief: as §1
# [20] = biological target: GalNAc(b1-3)Gal(a1-4)Gal(b1-4)GlcNAc(b1-3)Gal(b1-4)Glc
# Method in brief: as §1
# [21] = biological target: GalNAc(b1-3)GalNAc
# Method in brief: as §1
# [22] = biological target: GlcA3S(b1-3)Gal(b1-4)GlcNAc(b1-2)Man
# Method in brief: as §1
# [23] = biological target: GlcNAc(b1-3)Gal(b1-4)GlcNAc(b1-3)Gal(b1-4)GlcNAc(b1-3)Gal(b1-4)GlcNAc(b1-2)Man(a1-3)[GlcNAc(b1-3)Gal(b1-4)GlcNAc(b1-3)Gal(b1-4)GlcNAc(b1-3)Gal(b1-4)GlcNAc(b1-2)Man(a1-6)]Man(b1-4)GlcNAc(b1-4)GlcNAc
# Method in brief: as §1
# [24] = biological target: GlcNAc(b1-3)Gal(b1-4)GlcNAc(b1-3)Gal(b1-4)GlcNAc(b1-3)Gal(b1-4)GlcNAc(b1-3)Gal(b1-4)GlcNAc(b1-2)[GlcNAc(b1-3)Gal(b1-4)GlcNAc(b1-3)Gal(b1-4)GlcNAc(b1-3)Gal(b1-4)GlcNAc(b1-3)Gal(b1-4)GlcNAc(b1-6)]Man(a1-6)[GlcNAc(b1-3)Gal(b1-4)GlcNAc(b1-3)Gal(b1-4)GlcNAc(b1-3)Gal(b1-4)GlcNAc(b1-3)Gal(b1-4)GlcNAc(b1-2)Man(a1-3)]Man(b1-4)GlcNAc(b1-4)[Fuc(a1-6)]GlcNAc
# Method in brief: as §1
# [25] = biological target: Neu5Ac(a2-3)Gal(b1-3)GlcNAc(b1-2)Man(a1-3)[GlcNAc(b1-4)][Neu5Ac(a2-3)Gal(b1-3)GlcNAc(b1-2)Man(a1-6)]Man(b1-4)GlcNAc(b1-4)GlcNAc
# Method in brief: as §1
# [26] = biological target: Neu5Ac(a2-3)Gal(b1-3)GlcNAc(b1-2)[Neu5Ac(a2-3)Gal(b1-3)GlcNAc(b1-4)]Man(a1-6)[Neu5Ac(a2-3)Gal(b1-3)GlcNAc(b1-2)Man(a1-3)]Man(b1-4)GlcNAc(b1-4)GlcNAc
# Method in brief: as §1
# [27] = biological target: Neu5Ac(a2-3)Gal(b1-3)[Fuc(a1-4)]GlcNAc
# Method in brief: as §1
# [28] = biological target: Neu5Ac(a2-3)Gal(b1-3)]Neu5Ac(a2-3)Gal(b1-4)]GlcNAc
# Method in brief: as §1
# [29] = biological target: Neu5Ac(a2-3)Gal(b1-4)GlcNAc
# Method in brief: as §1
# [30] = biological target: Neu5Ac(a2-3)Gal(b1-4)GlcNAc(b1-2)Man(a1-3)[Neu5Ac(a2-3)Gal(b1-4)GlcNAc(b1-2)Man(a1-6)]Man(b1-4)GlcNAc(b1-4)[Fuc(a1-6)]GlcNAc
# Method in brief: as §1
# [31] = biological target: Neu5Ac(a2-3)Gal(b1-4)GlcNAc(b1-3)Gal(b1-4)GlcNAc(b1-3)Gal(b1-4)GlcNAc
# Method in brief: as §1
# [32] = biological target: Neu5Ac(a2-3)Gal(b1-4)GlcNAc(b1-3)Gal(b1-4)GlcNAc(b1-3)GalNAc
# Method in brief: as §1
# [33] = biological target: Neu5Ac(a2-3)Gal(b1-4)GlcNAc6S
# Method in brief: as §1
# [34] = biological target: Neu5Ac(a2-3)Gal(b1-4)[Fuc(a1-3)]GlcNAc6S
# Method in brief: as §1
# [35] = biological target: Neu5Ac(a2-3)Gal6S(b1-4)GlcNAc
# Method in brief: as §1
# [36] = biological target: Neu5Ac(a2-3)Gal6S(b1-4)[Fuc(a1-3)]GlcNAc
# Method in brief: as §1
# [37] = biological target: Neu5Ac(a2-6)Gal(b1-4)Glc
# Method in brief: as §1
# [38] = biological target: Neu5Ac(a2-6)Gal(b1-4)GlcNAc(b1-3)[Neu5Ac(a2-6)Gal(b1-4)GlcNAc(b1-6)]GalNAc
# Method in brief: as §1
# [39] = biological target: Neu5Ac(a2-8)Neu5Ac
# Method in brief: as §1
# [40] = biological target: Neu5Ac(a2-8)Neu5Ac(a2-3)Gal(b1-3)GalNAc(b1-4)[Neu5Ac(a2-3)]Gal(b1-4)Glc
# Method in brief: as §1
# [41] = biological target: Neu5Gc(a2-3)Gal(b1-3)[Fuc(a1-4)]GlcNAc
# Method in brief: as §1
# [42] = biological target: Neu5Gc(a2-3)Gal(b1-4)GlcNAc(b1-3)Gal(b1-4)GlcNAc(b1-2)Man(a1-3)[Neu5Gc(a2-3)Gal(b1-4)GlcNAc(b1-3)Gal(b1-4)GlcNAc(b1-2)Man(a1-6)]Man(b1-4)GlcNAc(b1-4)GlcNAc
# Method in brief: as §1
# [43] = biological target: Neu5Gc(a2-6)GalNAc
# Method in brief: as §1
# [44] = biological target: Neu5Gc(a2-8)Neu5Ac(a2-3)Gal(b1-4)GlcNAc
# Method in brief: as §1
binder,measurement,setting,value
B1,glycan array binding signal (z-score),[1],-0.277
same,glycan array binding signal (z-score),[2],-0.304
same,glycan array binding signal (z-score),[3],-0.238
same,glycan array binding signal (z-score),[4],-0.304
same,glycan array binding signal (z-score),[5],-0.33
same,glycan array binding signal (z-score),[6],-0.342
same,glycan array binding signal (z-score),[7],-0.307
same,glycan array binding signal (z-score),[8],-0.342
same,glycan array binding signal (z-score),[9],-0.287
same,glycan array binding signal (z-score),[10],-0.324
same,glycan array binding signal (z-score),[11],-0.321
same,glycan array binding signal (z-score),[12],-0.255
same,glycan array binding signal (z-score),[13],-0.084
same,glycan array binding signal (z-score),[14],-0.183
same,glycan array binding signal (z-score),[15],-0.332
same,glycan array binding signal (z-score),[16],-0.31
same,glycan array binding signal (z-score),[17],-0.151
same,glycan array binding signal (z-score),[18],-0.329
same,glycan array binding signal (z-score),[19],-0.257
same,glycan array binding signal (z-score),[20],-0.306
same,glycan array binding signal (z-score),[21],-0.314
same,glycan array binding signal (z-score),[22],-0.33
same,glycan array binding signal (z-score),[23],0.045
same,glycan array binding signal (z-score),[24],-0.23
same,glycan array binding signal (z-score),[25],-0.21
same,glycan array binding signal (z-score),[26],5.89
same,glycan array binding signal (z-score),[27],4.37
same,glycan array binding signal (z-score),[28],8.45
same,glycan array binding signal (z-score),[29],4.46
same,glycan array binding signal (z-score),[30],5.75
same,glycan array binding signal (z-score),[31],5.87
same,glycan array binding signal (z-score),[32],-0.157
same,glycan array binding signal (z-score),[33],7.8
same,glycan array binding signal (z-score),[34],5.95
same,glycan array binding signal (z-score),[35],7.24
same,glycan array binding signal (z-score),[36],4.71
same,glycan array binding signal (z-score),[37],0.183
same,glycan array binding signal (z-score),[38],-0.197
same,glycan array binding signal (z-score),[39],-0.046
same,glycan array binding signal (z-score),[40],-0.2
same,glycan array binding signal (z-score),[41],0.647
same,glycan array binding signal (z-score),[42],6.28
same,glycan array binding signal (z-score),[43],-0.044
same,glycan array binding signal (z-score),[44],-0.252
